Rows were chosen to be rich in hits. Some 21% of all compounds tested hit in one or more screens of this group.
CHX counter: affects cycloheximide protein synthesis inhibition readout, counter-screen; cell reporter, cycloheximide protein synthesis inhibition counterscreen; max response, %; actives 12% (n = 300,000); AID 2314; in the data active = max response mostly above about 13%, no sharp cut-off; inactive = mostly below about 14%; also: read at 38.3 µM for the half of the compounds with a filed dose
HCMV inh: blocks human cytomegalovirus replication | HFF cells, HCMV-luciferase reporter, 72 h; active compounds read low | activity change, negative = inhibition, % at 57.5 µM | actives 4.5% (n = 410,000); in the data active = activity change below about -60%; inconclusive = no clear call, values can overlap the other calls; inactive = above about -39%
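Cell-based, HFFs, 1000 cells/well, 16 h 37C; cpds in DMSO + HCMV-luc, MOI 1 PFU/cell; 72 h 37C; OneGlo luminescence after 5 min RT; norm. to buffer vs Salinomycin 10uM.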
HCV inhibitor: inhibitors of hepatitis C virus infection | Potency, µM (highest dose often 41.8 µM), hits mostly inhibitors | actives 3.4% (n = 340,000) | AID 651820 | Huh7.5.1 HCVcc-Cre infection, luciferase reporter, 44 h
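After 44 h co-culture of compound, cells and HCVcc-Cre (~0.5 moi), substrate is added for 15 min at room temperature and luciferase measured over 15 sec. Cells were seeded at 1,000/well and pre-cultured 4 h.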
Pf growth 48h: P. falciparum growth inhibition at 48 hours (one generation). P. falciparum luciferase growth in erythrocytes, 48 h. actives 5.9% (n = 310,000). Potency, µM (top dose mostly 28.7 µM), most hits filed as inhibitors
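Read-out is firefly luciferase luminescence from an integrated reporter in P. falciparum, so falling signal marks reduced parasite growth. Infected erythrocytes were at 2% hematocrit and 0.1% parasitemia (final) in Albumax-supplemented RPMI 1640.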
Shiga toxin inh: inhibitors of Shiga toxin in Vero cells | Vero cells, Shiga toxin protein synthesis inhibition reporter | inhibition, % at 38.7 µM | actives 9.2% (n = 290,000) | AID 2315; in the data active = inhibition mostly above about 28%, no sharp cut-off; inactive = mostly below about 43%
Pf growth 96h: inhibits malaria parasite growth, 96 h; P. falciparum luciferase reporter growth, 96 h; Potency, µM (titrated, usually from 28.7 µM), actives largely listed as inhibitors; actives 6.9% (n = 320,000)
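Erythrocytes infected with luciferase-expressing P. falciparum were dispensed at 2% hematocrit and 0.05% parasitemia (final), then incubated with compounds 96 hours at 37 C in 5% CO2. Luminescence after detection reagent addition reported growth.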
Of the large screens only hits and unclear results are named; the others gave an inactive call; ! = a repeat was not active. Unless noted, calls follow the shape of the dose curve; as a rule, active = well fitted inhibition curve with a large enough effect; inconclusive = small, poorly fitted or top-dose-only effect, or another doubt; inactive = no such curve, though single readings can be large or run the other way.

COc1ccc(-n2cc(CNCCc3ncc(C)[nH]3)c(-c3ccccc3Cl)n2)cc1	Pf growth 96h inconclusive
COc1ccc(-c2cc(C(F)(F)F)nc(N3CCOCC3)n2)cc1OC	HCV inhibitor 3.2µM, Pf growth 48h inconclusive, Pf growth 96h inconclusive
CCC(C)NC(=O)c1nn(-c2ccc(C)cc2)nc1CO (centres undefined)	none (no result: CHX counter, HCV inhibitor, Pf growth 48h, Shiga toxin inh, Pf growth 96h)
OC(Cc1ccccc1)(c1ccccc1)C1CN2CCC1CC2 (centres undefined)	Pf growth 96h inconclusive (no result: Pf growth 48h)
Cc1nn(-c2ccccc2)c(C)c1/C=N/NC(=O)c1ccccc1O	CHX counter 42, Pf growth 48h 3.7µM, Shiga toxin inh 38, Pf growth 96h 6.6µM
Cc1ccc(-c2nc3c(C)cccn3c2Nc2ccccc2C)s1	HCMV inh -65 (no result: CHX counter, HCV inhibitor, Pf growth 48h, Shiga toxin inh, Pf growth 96h)
O=C(COc1ccc(-n2cnnn2)cc1)Nc1cc(Cl)cc(Cl)c1	HCV inhibitor inconclusive (no result: CHX counter, HCMV inh, Shiga toxin inh)
CC(C)C[C@@H](CN1CCCC1CN1C(=S)NC[C@@H]1Cc1ccccc1)N1C[C@H](Cc2ccccc2)N(CC2CCCCCC2)C1=S (some centres undefined)	none (no result: CHX counter, HCV inhibitor, Pf growth 48h, Shiga toxin inh, Pf growth 96h)
Cc1cc(C(=O)CS(=O)(=O)c2ccc(F)cc2)cc(C)c1OC(=O)N(C)C	CHX counter 44, HCV inhibitor inconclusive, Shiga toxin inh 89
Cc1nn(-c2ccccc2)c(C)c1/C=N/O	CHX counter 14
Cc1nn(-c2ccccc2)c(N)c1C1(O)C(=O)N(C(C)C)c2ccccc21 (centres undefined)	none
CCN(CC)c1ccc(NC(=O)COc2ccc(-n3cnnn3)cc2)cc1	HCV inhibitor 22µM (no result: CHX counter, Pf growth 48h, Shiga toxin inh, Pf growth 96h)
CCCCCCCCC(=O)Nc1cc(C)ccc1OC	Pf growth 48h 10µM, Pf growth 96h inconclusive
Oc1ccc(-[n+]2c(-c3ccccc3)cc(-c3ccccc3)cc2-c2ccccc2)cc1	HCMV inh -97, HCV inhibitor 8.9µM, Pf growth 48h 0.37µM, Pf growth 96h 0.13µM (no result: CHX counter, Shiga toxin inh)
OC(c1ccccc1)(c1ccccc1)C1CN2CCC1CC2 (centres undefined)	HCV inhibitor inconclusive, Pf growth 48h inconclusive, Pf growth 96h 12µM!
Cc1ccc(-c2ccc(=O)n(CC(=O)Nc3ccc(C(C)C)cc3)n2)cc1	none (no result: CHX counter, HCV inhibitor, Pf growth 48h, Shiga toxin inh, Pf growth 96h)
O=C(CN1C(=O)COc2ccccc21)NCCN1CCCC1	none
CSc1ccccc1OCc1cc(C(=O)N(C)Cc2c(C)n[nH]c2C)no1	CHX counter 14, Pf growth 96h inconclusive (no result: HCMV inh)
CC(C)NC(=O)C1CCN(Cc2cccc(OCc3ccccc3)c2)CC1	none (no result: CHX counter, HCV inhibitor, Pf growth 48h, Shiga toxin inh, Pf growth 96h)
Cc1cc(C(=O)CSc2ccc(F)cc2)cc(C)c1OC(=S)N(C)C	CHX counter 58, HCMV inh -92, HCV inhibitor inconclusive, Shiga toxin inh 146 (no result: Pf growth 48h)
Cc1ccn2c(=O)cc(CSc3nnc(NC(=O)c4ccccc4Cl)s3)nc2c1	none (no result: CHX counter, HCV inhibitor, Pf growth 48h, Shiga toxin inh, Pf growth 96h)
CCN(CC)S(=O)(=O)c1cccc(C(=O)NC(Cc2c[nH]c3ccccc23)c2nnc3n2CCC3)c1 (centres undefined)	HCMV inh -61, Pf growth 48h 9.3µM, Pf growth 96h 8.3µM
COc1ccc(C(=O)CSc2cc(C)nc(SCC(=O)c3ccc(C)cc3)n2)cc1	HCV inhibitor inconclusive
COc1ccc(Nc2cc(C)nc3nc(C)nn23)cc1Cl	none (no result: Pf growth 48h)
COCCOn1c(SCCOC)nc2ccccc2c1=O	none
CCOC(=O)c1ccc(-c2ccc(-c3cc(=O)oc4cc(OC)c(OC)c(OC)c34)cc2)cc1	none (no result: Pf growth 48h, Pf growth 96h)
Cn1c2c(c(=O)n(C)c1=O)[C@@]1(C(=O)Nc3ccccc31)C(C#N)=C(N)O2	Pf growth 48h inconclusive, Pf growth 96h 13µM
Cc1nn(-c2ccccc2)c(N)c1Sc1ccc([N+](=O)[O-])cc1	CHX counter 20, Pf growth 96h inconclusive
COc1ccc(-c2csc(NC(=O)C3=NN(c4ccccc4)C(=O)CC3)n2)cc1	CHX counter 23, HCV inhibitor 7.1µM, Pf growth 48h inconclusive, Pf growth 96h inconclusive
COc1cc(NC(=O)COc2ccc(-n3cnnn3)cc2)cc(OC)c1OC	HCV inhibitor 11µM (no result: CHX counter, Pf growth 48h, Shiga toxin inh, Pf growth 96h)
Cc1ccc2onc(CNC(=O)N3CCN(c4cc(Cl)ccc4C)CC3)c2c1	none (no result: CHX counter, HCV inhibitor, Pf growth 48h, Shiga toxin inh, Pf growth 96h)
OC(c1ccccc1)(c1ccc(Cl)cc1)C1CN2CCC1CC2 (centres undefined)	HCV inhibitor 2.8µM, Pf growth 48h inconclusive, Pf growth 96h 8.3µM
COc1ccccc1Nc1cc(C)nc2nc(-c3ccccc3)nn12	HCMV inh -86 (no result: CHX counter, HCV inhibitor, Pf growth 48h, Shiga toxin inh, Pf growth 96h)
COc1cc(Nc2cc(C)nc3nc(C)nn23)cc(OC)c1OC	Pf growth 48h 9.3µM
COc1ccccc1-c1cc(C(F)(F)F)nc(N2CCN(c3ccc(F)cc3)CC2)n1	Pf growth 96h 13µM
COC(C(=O)C(O)C(C)O)C1Cc2cc3cc(OC4CC(OC5CC(O)C(OC)C(C)O5)C(OC(C)=O)C(C)O4)c(C)c(O)c3c(O)c2C(=O)C1OC1CC(OC2CC(OC3CC(C)(O)C(OC(C)=O)C(C)O3)C(O)C(C)O2)C(O)C(C)O1 (centres undefined)	Pf growth 48h 0.12µM, Pf growth 96h inconclusive (no result: CHX counter, HCMV inh, HCV inhibitor, Shiga toxin inh)
Cc1cc(Nc2ccc(F)c(Cl)c2)n2nc(C)nc2n1	Pf growth 48h 3.3µM
Cc1ccc(C)c(CSCc2nc3ccccc3[nH]2)c1	HCMV inh -73, HCV inhibitor inconclusive, Pf growth 48h inconclusive, Pf growth 96h inconclusive
S=C(c1cn(CCOc2cccc3ccccc23)c2ccccc12)N1CCCC1	HCMV inh -77, HCV inhibitor inconclusive, Pf growth 48h 13µM, Pf growth 96h inconclusive
COc1ccccc1-c1cc(C(F)(F)F)nc(N2CCN(c3ccccc3)CC2)n1	Pf growth 96h inconclusive
COc1ccc(C(CC(=O)Nc2cc(OC)c(OC)c(OC)c2)N2Cc3ccccc3C2=O)cc1 (centres undefined)	none (no result: CHX counter, HCV inhibitor, Pf growth 48h, Shiga toxin inh, Pf growth 96h)
O=c1c2[nH]c3ccc(F)cc3c2ncn1CCN1CCOCC1	none (no result: Pf growth 48h)
Cc1ccc(S(=O)(=O)N2CCC(C(=O)NNC(=O)c3cccnc3)CC2)cc1	Pf growth 96h inconclusive
O=C(NC1CCCC1)C(c1ccncc1)N(Cc1ccccc1)C(=O)c1ccc(-c2ccccc2)[nH]1 (centres undefined)	CHX counter 13, HCV inhibitor inconclusive, Pf growth 48h inconclusive, Pf growth 96h inconclusive
Cc1cccc(C)c1-n1nnnc1C(CCc1ccccc1)N1CCC(n2c(=O)[nH]c3ccccc32)CC1 (centres undefined)	HCMV inh -94 (no result: CHX counter, HCV inhibitor, Pf growth 48h, Shiga toxin inh, Pf growth 96h)
O=c1[nH]c2ccccc2n1C1CCN(C(c2ccnc3ccccc23)c2nnnn2-c2ccc3c(c2)OCCO3)CC1 (centres undefined)	HCMV inh -76 (no result: CHX counter, HCV inhibitor, Pf growth 48h, Shiga toxin inh, Pf growth 96h)
CCOc1ccc(Oc2c(/C=N/NC(C)=O)c(C)nn2-c2ccccc2)cc1	Pf growth 48h inconclusive, Pf growth 96h inconclusive
Cc1cc(C)nc(SCc2nnc(SCC(=O)N3CCOCC3)o2)n1	Pf growth 96h 7.4µM
O=C(c1ccc(Cl)c(Cl)c1)c1cc(-c2ccccn2)c(N2CCOCC2)s1	HCMV inh -75, Pf growth 96h inconclusive

Bioassay records as filed in PubChem.
